SUMO Mot1 rescue: SUMOylation pathway inhibition by Mot1-301 growth rescue; growth rescue, % at 18.8 µM; S. cerevisiae Mot1-301 growth rescue, ATP luminescence, 38.5C; percent above DMSO median, 100 means doubled; 1% of 320,000 active;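 active = every valid replicate shows activation above 250% relative to neutral control wells; inactive = the rest, any valid replicate at or below 250%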;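 also: OY570 slx delta 5 strain wells were the positive control but not used for scaling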
AI-2 QS modul: modulates the Vibrio harveyi AI-2 quorum sensing system. Vibrio harveyi JMH597 AI-2 luminescence/OD600 ratio, 9 h; stronger effect = lower value; strain lacks LuxN and CqsS sensors; 0 = neutral-control median. AID 2094. 0.4% of 300,000 active. activity change, % at 7.5 µM; in the data active = activity change below about -75%, passing the limit was not always enough;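 also: luminescence divided by OD600 gain over 9 h not by final OD600 alone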
AHR act: activators of human aryl hydrocarbon receptor; AHR-responsive luciferase reporter cells, luminescence; activation, % at 5 µM; 2.5% of 320,000 active; in the data active = activation above about 47%;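 also: 0% = vehicle wells and 100% = reference agonist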
Target sequence (P35869 whole entry, looked up): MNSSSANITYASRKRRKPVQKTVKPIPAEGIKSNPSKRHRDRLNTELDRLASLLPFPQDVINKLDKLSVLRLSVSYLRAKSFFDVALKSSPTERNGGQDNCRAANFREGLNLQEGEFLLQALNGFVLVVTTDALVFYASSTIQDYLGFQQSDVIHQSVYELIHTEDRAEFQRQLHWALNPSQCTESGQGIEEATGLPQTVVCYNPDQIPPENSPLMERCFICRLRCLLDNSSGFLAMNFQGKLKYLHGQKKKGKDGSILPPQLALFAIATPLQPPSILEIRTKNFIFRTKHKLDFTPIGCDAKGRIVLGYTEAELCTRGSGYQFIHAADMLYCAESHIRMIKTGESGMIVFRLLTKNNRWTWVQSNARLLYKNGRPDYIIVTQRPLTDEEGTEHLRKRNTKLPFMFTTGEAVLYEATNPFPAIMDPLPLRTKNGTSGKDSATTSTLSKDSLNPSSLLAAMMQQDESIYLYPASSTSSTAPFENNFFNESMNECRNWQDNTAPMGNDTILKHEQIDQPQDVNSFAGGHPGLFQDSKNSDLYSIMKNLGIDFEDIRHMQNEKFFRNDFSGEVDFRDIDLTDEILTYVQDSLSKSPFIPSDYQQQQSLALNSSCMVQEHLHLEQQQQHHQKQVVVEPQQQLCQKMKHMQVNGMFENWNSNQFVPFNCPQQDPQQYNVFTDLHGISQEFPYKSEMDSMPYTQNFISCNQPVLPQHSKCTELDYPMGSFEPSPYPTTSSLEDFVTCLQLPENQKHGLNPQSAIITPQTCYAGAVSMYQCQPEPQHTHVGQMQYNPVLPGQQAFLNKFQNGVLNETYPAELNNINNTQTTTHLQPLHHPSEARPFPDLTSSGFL
GRIN3A LBD mod: modulators (binders) of human NR3A ligand-binding domain. Tm shift relative to glycine control, % at 25 µM. NR3A LBD differential scanning fluorimetry, Tm shift; 0% = protein alone, 100% = glycine-bound protein. 2.5% of 340,000 active;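 active = melting temperature shift of at least 10% of the positive control shift, at one fixed dose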
H9c2 protect: myocardial damage modulation in H9c2 cells. protection from H2O2 cell death, % at 20 µM. H9c2 cardiomyocytes, H2O2 injury protection, ATPLite, 2 h. 0.63% of 360,000 active;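 active = compounds giving at least 50% protection of heart cells from peroxide-induced death in the single-dose screen, raw or plate-pattern-corrected value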;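 also: 0% = DMSO wells with peroxide and 100% = DMSO wells without peroxide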
NTR1 ag: NTR1 (human) agonism | NTR1-U2OS beta-arrestin-GFP spot imaging, agonist mode | activation, % at 20 µM | 0.17% of 330,000 active | AID 493036 | P30989;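 active = activation at or above 40% of the spot to cytoplasm intensity ratio, with at least 20 cells analyzed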;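 also: 0% = DMSO without peptide and 100% = 100 nM NTR1 peptide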
Active calls of the source: *; i = inactive; nt = no result shown. This is a sample that favours compounds with a hit; in the whole collection about 6.2% have one here.

SMILES | SUMO Mot1 rescue | AI-2 QS modul | AHR act | GRIN3A LBD mod | H9c2 protect | NTR1 ag
COCCN(CC(=O)Nc1cccc(C)c1C)C(=O)c1cc(-c2ccncc2)nc2ccccc12 | -19.3 | nt | 13.6 | -0.1 | 27.2 | 1.4
C[C@]12CC[C@@H]3c4cc(O)c(O)cc4CC[C@H]3[C@@H]1CC[C@@H]2O | -16.5 | 22.6 | -1.8 | 7.1 | 108.2* | 1.0
O=C(CC1Nc2ccccc2NC1=O)c1ccccc1 (stereo unspecified) | -5.0 | 10.3 | 77.9* | nt | nt | -1.7
O=S(Cc1ccccc1)Cc1ccccc1 | nt | nt | nt | -2.4 | -6.4 | nt
N#CCCn1c(SCC(=O)c2c[nH]c3ccccc23)nc2ccccc21 | 163.7 | 19.2 | 33.5 | -5.8 | 51.1* | -1.0
O=C(/C=C/c1ccc(Cl)cc1)N1CCOCC1 | -7.3 | 32.4 | 12.6 | 0.6 | -2.2 | 1.4
CCC(Sc1nncn1C)C(=O)Nc1nnc(-c2ccccc2Cl)s1 (stereo unspecified) | -14.8 | 40.8 | 51.8* | -4.0 | -6.8 | 0.4
Cc1ccc(NC(=O)c2ccccc2NS(=O)(=O)c2ccc(Cl)s2)cc1S(=O)(=O)N1CCOCC1 | 304.1 | 13.1 | -3.5 | 24.3* | -28.1 | 10.4
O=C1c2ccccc2S(=O)(=O)N1CCS(=O)(=O)c1ccc(F)cc1 | -4.7 | -4.3 | -0.4 | 0.6 | 1.8 | -0.9
Cc1cc(NC(=O)CSc2nc(-c3cccs3)nc3ccccc23)no1 | 15.0 | nt | 0.5 | 1.9 | 10.3 | 1.9
Nc1nonc1-n1nnc(C(=O)N/N=C/c2ccccc2Cl)c1COc1ccc(F)cc1 | -5.0 | 5.2 | -0.5 | 22.8* | 26.7 | 9.2
CCOc1ccccc1NC(=O)COC(=O)C12CC3CC(CC(O)(C3)C1)C2 | nt | nt | nt | -1.7 | 7.2 | 0.7
CC(C)=CCc1c(-c2ccc(O)cc2O)oc2c3c(cc(O)c2c1=O)OC(C)(C)C=C3 | 1.6 | 110.0 | 11.8 | 26.7* | nt | 15.5
O=C(N/N=C/c1c[nH]c2ccccc12)c1cccc(O)c1 | 1.3 | 14.6 | 8.2 | 25.7* | -5.7 | -0.4
COc1cc(C(=O)N=c2sc3c(C)ccc(OC)c3n2C)cc(OC)c1OC | -0.2 | 17.5 | 32.2 | -0.7 | 29.9 | 18.6
Cc1ccccc1CCNC(=O)C1CCCN(c2cnccn2)C1 (stereo unspecified) | nt | 14.4 | 48.1* | 1.5 | 2.3 | 0.0
CS(=O)(=O)Nc1ccc(C(=O)CC(=O)Nc2ccc([N+](=O)[O-])cc2)cc1 | 3.6 | 39.4 | 0.1 | 36.7* | 4.1 | -0.5
O=C(CSc1nc2ccccc2c(=O)n1-c1ccc(OC(F)F)cc1)NC1CC1 | 4.5 | nt | 0.9 | 2.3 | 3.3 | 3.3
CCOc1ccccc1Oc1cn[nH]c1-c1ccc(O)cc1O | -18.4 | -10.0 | 29.5 | 5.5 | -13.1 | -0.5
Cc1cc(C(=O)NC(=S)Nc2ccccc2N2CCCC2)ccc1[N+](=O)[O-] | -4.6 | 31.8 | 49.7* | 1.2 | 1.1 | -1.7
O=C(COc1cccc2cccnc12)N/N=C1\SCC(=O)N1Cc1ccccc1 | -17.0 | 39.2 | 52.4* | -1.4 | -0.4 | -1.8
Brc1ccc(Nc2ncnc3[nH]ncc23)cc1 | -14.3 | 1.0 | 21.6 | 25.6* | -0.5 | -0.2
CN1C(=O)NC(c2cccc([N+](=O)[O-])c2)C2=C1CCCC2=O (stereo unspecified) | 17.7 | 4.6 | -0.5 | 0.9 | 0.8 | -2.1
C/C(=N\NC(=O)c1ccc(O)cc1)c1ccc2c(c1)Nc1ccccc1S2 | 32.3 | 23.0 | 4.1 | 20.6* | -1.6 | 16.8
C/C(=N\NC(=O)c1cc2c(s1)CCC(C)C2)c1ccc[nH]1 (stereo unspecified) | 23.5 | nt | 40.1 | -3.7 | -4.1 | -1.5
SMILES | SUMO Mot1 rescue | AI-2 QS modul | AHR act | GRIN3A LBD mod | H9c2 protect | NTR1 ag
Cc1ccc(N=Nc2c(C)[nH]n(C(N)=S)c2=O)cc1 | -5.7 | 6.1 | 50.6* | -16.2 | -0.9 | 1.6
COc1ccc(NC(=O)CSc2nnc(NC(=O)c3ccc(S(=O)(=O)N4CCOCC4)cc3)s2)cc1 | -7.8 | 16.2 | 2.7 | 31.1* | -6.6 | -0.4
COc1ccc(-c2nc3ccccn3c2NCc2ccc3c(c2)OCO3)cc1 | -3.4 | 17.4 | 22.4 | 1.4 | 0.4 | 0.3
CCOc1ccc(C(=O)NCC(=O)NNC(=O)CN(C)S(=O)(=O)c2ccc(Cl)cc2)cc1OCC | nt | nt | nt | 1.4 | 2.0 | nt
Cn1cnnc1SCC(=O)NC1CC1 | -8.4 | nt | 0.2 | 3.1 | 1.7 | -0.1
CCc1ccc(C(O)c2ncc(-c3cccc4ccccc34)[nH]2)cc1 (stereo unspecified) | nt | nt | nt | nt | -4.2 | nt
Cc1csc(=O)n1CC(=O)OC(C)C(=O)Nc1ccc(N(C)C)cc1 (stereo unspecified) | nt | nt | nt | -0.9 | 8.3 | nt
Cc1cccc(OCC(=O)Nc2ccc3oc(=O)ccc3c2)c1C | 79.5 | 5.1 | 2.9 | 13.5* | -3.6 | 0.4
C[C@@H]1CN([C@@H](C)CO)C(=O)CCCn2nncc2CO[C@H]1CN(C)C(=O)C1CC1 | nt | nt | nt | nt | 7.8 | nt
CCOC(=O)C1CCN(C(=O)C2CCCN(S(=O)(=O)c3ccc(OCC)c(Cl)c3)C2)CC1 (stereo unspecified) | 1.1 | 13.0 | 0.7 | -2.0 | -15.7 | 2.0
OC[C@@H]1[C@@H](c2ccc(Cl)cc2)C(c2ccccc2)=NN1c1ccccc1 | nt | nt | nt | 24.1* | 20.9 | 10.7
CN(C)c1ccc(Nc2ccc([N+](=O)[O-])cn2)cc1 | 8.0 | 20.6 | 36.8 | -1.2 | -2.8 | 0.2
O=C(O)c1cc(-c2ccc(/C=N/Nc3ccc(Cl)cc3)o2)ccc1Cl | 303.7* | -1.3 | 70.7* | -7.0 | -6.2 | 1.7
C#CCn1cc(/C=C2\NC(=O)NC2=O)c2ccccc21 | -6.2 | 29.6 | 76.8* | 3.5 | -1.7 | -0.3
CN(Cc1c(C(=O)N/N=C/c2cccc(Cl)c2)nnn1-c1nonc1N)c1ccccc1 | -6.4 | 17.9 | 6.3 | 21.0* | -4.5 | 11.4
O=C(NCC(=O)N(c1cccnc1)C(C(=O)NC1CCCC1)c1ccccc1F)c1ccco1 (stereo unspecified) | -5.9 | 15.3 | 0.8 | -0.4 | -0.3 | -0.3
COC(=O)C1=C(C)Nc2nnnn2C1c1cc(OC)ccc1OC (stereo unspecified) | -8.8 | 23.3 | 1.5 | 1.5 | -1.9 | -0.9
Cc1ccc(C(=O)Nc2nc(C)c(C(=O)Nc3ccc4c(c3)CCC4)s2)cc1 | 205.0 | 11.7 | 17.8 | 18.9* | 4.8 | 1.6
CC(=O)N(CC(C)(C)CC=C(C)C)c1ccccc1 | 638.0* | 22.3 | -4.6 | nt | nt | 0.3
Cc1cccc(Nc2nnc(SCC(=O)Nc3cccc(S(=O)(=O)N4CCCCC4)c3)s2)c1 | -12.6 | 8.1 | 1.4 | 14.6* | -18.1 | 5.7
CC(=O)Nc1cccc(C(=O)N/N=C/c2ccc(C)o2)c1 | -14.9 | 37.1 | 13.5 | -1.3 | 1.7 | -1.0
COc1ccc(N=Nc2ccc3ccccc3c2)c(O)c1 | 0.5 | -7.2 | 48.7* | -8.0 | -19.0 | 5.0

High-throughput results from PubChem BioAssay.
